Screening results as filed in PubChem BioAssay.
M1 ag: human M1 muscarinic receptor agonism; CHO-K1 hM1, Fluo-8 calcium fluorescence, agonist mode; 0% DMSO, 100% acetylcholine EC100; activation, % at 3 µM; P11229; hit rate 0.33% among 360,000; AID 588814;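 active = activation above the run's mean compound activation plus 3 SD, cut at about 16% in these data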;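 also: peak over basal fluorescence ratio within a 140 s kinetic read after compound addition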
Target sequence (P11229 whole entry, looked up): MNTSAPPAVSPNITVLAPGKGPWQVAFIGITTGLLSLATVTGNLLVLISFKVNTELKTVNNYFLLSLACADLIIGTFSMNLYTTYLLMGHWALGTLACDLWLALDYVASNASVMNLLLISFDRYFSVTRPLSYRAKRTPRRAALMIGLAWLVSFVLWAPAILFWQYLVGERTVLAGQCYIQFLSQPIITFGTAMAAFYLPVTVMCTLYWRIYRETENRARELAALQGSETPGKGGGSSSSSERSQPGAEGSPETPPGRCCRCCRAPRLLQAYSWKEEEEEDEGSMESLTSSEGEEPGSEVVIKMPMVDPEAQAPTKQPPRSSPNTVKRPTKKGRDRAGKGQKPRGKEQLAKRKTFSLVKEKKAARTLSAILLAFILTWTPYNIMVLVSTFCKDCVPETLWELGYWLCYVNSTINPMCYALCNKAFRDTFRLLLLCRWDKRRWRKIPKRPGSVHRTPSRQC
CHO-K1 Ca ag: counter-screen for M1 agonists: effect in parental CHO-K1 cells; Fluo-8 calcium fluorescence; scaled to maximal ATP response, vehicle zero; activation, % at 3 µM; hit rate 0.48% among 360,000; AID 602248; in the data active = activation above about 15%;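 also: untransfected CHO-K1 host cells lacking M1 receptor as counterscreen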
CHO-K1 Ca antag: M1 antagonist counterscreen hit in parental CHO-K1 cells. hit rate 0.6% among 360,000. inhibition, % at 3 µM. ATP-induced calcium, Fluo-8 fluorescence;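 active = inhibition above a per-plate cutoff, the plate's mean sample inhibition plus 3 SD, cut at about 24% in these data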
CHRM1 PAM: human CHRM1 positive allosteric modulation. CHO-K1 hM1, Fluo-8 calcium fluorescence, ACh EC20; 0% = ACh EC20, 100% = maximal ACh. activation, % at 3 µM. P11229. hit rate 0.088% among 360,000; in the data active = activation above about 19%, passing the limit was not always enough
CHO-K1 Ca PAM: nonselective activator or artifact in parental CHO-K1 calcium assay; AID 602247; hit rate 0.02% among 360,000; activation, % at 3 µM; ATP EC20, Fluo-8 calcium fluorescence; 0% at ATP EC20, 100% at ATP max;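 active = activation above the run cutoff, the mean activation of all test compounds plus 3 SD, cut at about 40% in these data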;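 also: peak over basal fluorescence ratio in a 140 s read after ATP addition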
M1 antag: human CHRM1 antagonism; P11229; CHO-K1 hM1, Fluo-8 calcium fluorescence, ACh EC80 antagonist; inhibition, % at 3 µM; hit rate 1.3% among 360,000; AID 588852;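 active = percent inhibition above its own plate's cutoff, namely the mean of that plate's compound wells plus 3 SD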;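 also: peak over basal fluorescence ratio during 140 s after agonist addition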
Large screens that a line does not name were inactive. In the library only some 2.4% were active in any assay of this set; here they are far more common.

O=C(CN(c1ccccc1)S(=O)(=O)c1ccc(Cl)cc1)Nc1cccnc1	none
Cc1cnc(CNC(=O)c2csc([C@@H]3O[C@H](CO)[C@H](O)[C@H](O)[C@H]3O)n2)cn1	none
Cc1cc([N+](=O)[O-])nn1Cc1ccc(C(=O)N/N=C/c2ccc(O)cc2O)cc1	none
Cc1cc(C(=O)NC2CCCc3c2cnn3-c2ccc(C)c(C)c2)n(C)n1 (centres undefined)	CHO-K1 Ca antag 25.3, M1 antag 43.6
COc1ccc(OCCn2cc(/C(N)=N/O)c3ccccc32)cc1	none
CCCCN(C)C1=CC2=CC(=C(C#N)C#N)CCC2CC1 (centres undefined)	M1 ag 670, CHO-K1 Ca ag 578, CHO-K1 Ca antag 92, M1 antag 101
CCOC(=O)/C=C/C(=O)Nc1ccc(Oc2ccccc2)cc1	CHO-K1 Ca antag 28
O=C(Nc1ccc(C(F)(F)F)cc1)C1CCN(c2cnccn2)CC1	none
CCC(=O)Nc1nc(-c2ccc3c(c2)OCCO3)cs1	none
COc1ccc(CCNc2cc(C)nc3c(-c4ccccc4)cnn23)cc1OC	none
CC12CC3CC(C1)CC(C(=O)NNC(=O)c1ccncc1)(C3)C2	M1 antag 63
COc1cccc(CNC(=O)C2CCN(c3nnc(N4CCCC4=O)s3)CC2)c1	none
CC(C)N1CCN(c2ccncc2S(=O)(=O)N2CCCCC2)CC1	M1 antag 98
O=C(NC1CCCC1)c1ccc2nc(-c3ccco3)c(-c3ccco3)nc2c1	CHO-K1 Ca antag 26
CCN(CC)CCSc1nc2ccccc2n1Cc1ccccc1	M1 antag 90
CCOc1ccc(NC(=S)N2CCC(C(=O)c3ccc(OC)cc3)CC2)cc1	CHRM1 PAM 29
Cc1ccc(-c2nc(CSCC(=O)N3CCOCC3)c(C)o2)cc1	none
CN(Cc1ccccc1)CC(O)CN(C)Cc1ccccc1	M1 ag 18
O=C1[C@@H]2[C@@H](CN3CN(c4ccccc4)N=C(c4ccccc4)[C@@]23c2ccccc2)C(=O)N1c1ccccc1	CHO-K1 Ca PAM 42
Cc1ccc(CNC(=S)Nc2ccc(C)c([N+](=O)[O-])c2)cc1	CHO-K1 Ca antag 29
CC(NC(=O)COc1ccccc1)C(=O)NCc1ccc(S(N)(=O)=O)cc1 (centres undefined)	CHRM1 PAM 27
CCCCn1c(N)c(N(CCOC)C(=O)c2cc(-c3ccccc3Cl)nc3ccccc23)c(=O)[nH]c1=O	none
O=C(CN1CCCCC1)N1N=C(c2cccs2)CC1c1cccs1 (centres undefined)	M1 antag 97
O=C1/C(=C/c2ccc(F)cc2)CCC1C1CCCC1 (centres undefined)	CHO-K1 Ca antag 24
CCOc1ccc(-c2nc[nH]c2[N+](=O)[O-])cc1	none
NC(=O)CN1CCN(Cc2ccc3c(c2)OCO3)CC1	none
CC(=O)N1c2ccc(S(=O)(=O)NCCc3ccccc3)cc2CC1C (centres undefined)	M1 antag 29
COCC1CCN(C(=O)c2cc(COc3ccc(F)cc3Cl)on2)C1 (centres undefined)	none
Cc1ccc(S(=O)(=O)N(CC#N)CC#N)cc1	none
CCN(CC)C(=S)SCC(=O)c1ccc(F)cc1	M1 antag 24
CC#CC[N+](C)(C)CCCCCCCCCC	M1 antag 57.0
Cn1cc(C(=O)c2ccc(Cl)cc2Cl)cc1C(=O)N/N=C(\N)COc1cccc(C(F)(F)F)c1	none
CCOC(=O)C1CCCN(C(=O)c2sc3nc(-c4ccc(OC)cc4)cn3c2C)C1 (centres undefined)	M1 ag 28.4
CCOC(=O)c1c(NC(=O)CN(CC)CC)sc2c1CCN(C(=O)OCC)C2	none
O=C(CSc1nc(-c2ccco2)cc(C(F)(F)F)n1)Nc1ccc2c(c1)CCC2	none
Cc1cccc2c1N(CCCOc1ccccc1)C(=O)C2=O	M1 ag 20.2
O=C(Nc1nc(-c2ccccc2)cs1)c1ccccc1NS(=O)(=O)c1ccc(F)cc1	CHO-K1 Ca antag 31.6, M1 antag 41.7
Cc1cccc(NC(c2ccc(O)cc2)c2ccc3ccc(C)nc3c2O)n1 (centres undefined)	CHO-K1 Ca antag 25
Cc1nn(C(C)C(=O)NCc2ccco2)c(C)c1[N+](=O)[O-] (centres undefined)	CHO-K1 Ca ag 19
CC(=O)Nc1ccc(S(=O)(=O)N(C)c2ccc(OCC(=O)OCC(=O)NCc3ccco3)cc2)cc1	none
Cc1ccccc1OCCCN1C(=O)C(=O)c2cccc(C)c21	M1 ag 21.8
CCOC(=O)C1=NN(C(=O)c2ccc(C)cc2)C(O)(c2ccc(Cl)cc2)C1 (centres undefined)	M1 ag 22
Cc1ccccc1CN1CCC(CNC(=O)C2CCCN(c3ncnc4c3nc3n4CCCCC3)C2)CC1 (centres undefined)	M1 antag 101
OC(C#CCN1CCCC1)c1ccccc1 (centres undefined)	none
COc1ccccc1OCCCCOc1ccccc1C(C)=O	none
Cc1cccc(C(=O)NCC(=O)OCC(=O)c2cc(C)n(CC3CCCO3)c2C)c1 (centres undefined)	CHO-K1 Ca ag 17.3
CCc1nc2ccc(C(=O)NCCN3CCCC3)cn2c1N(C)Cc1ccc(OC)cc1	M1 antag 45
CC(Oc1ccccc1F)C(=O)Nc1ccc2ccccc2c1 (centres undefined)	none
Cc1ccc(-n2nnnc2SCn2nnc3ccccc3c2=O)cc1	none
Cc1ccc(NC(=O)CCn2ccc([N+](=O)[O-])n2)nc1	none
CC1CCCCC12NC(=O)N(CC(=O)N1CCN(S(=O)(=O)c3ccc(Cl)s3)CC1)C2=O (centres undefined)	none
Cc1cc(C(=O)Nc2c(F)cc(F)cc2Br)n(-c2ccccc2)n1	none
O=[N+]([O-])c1ccc(N=Nc2c(Cl)cc(O)cc2Cl)cc1	CHO-K1 Ca ag 17, CHO-K1 Ca antag 40, M1 antag 32
COc1cccc(Cn2nnc(C(=O)Nc3cc(C)ccc3OC)c2N)c1	CHO-K1 Ca antag 26
O=[N+]([O-])c1ccc(NC(=S)NCc2ccncc2)cc1	none
O=C(c1ccc2c3c(cccc13)CC2)C1CCCN(Cc2cccnc2)C1 (centres undefined)	none
Cc1cc(C)c(C)c(OCC(O)CN2CCN(c3ccccn3)CC2)c1 (centres undefined)	none
O=C1NC[C@H](CCCCN2C[C@H](Cc3ccccc3)N(Cc3ccccc3)C(=O)C2=O)N(CC2CCCCC2)C1=O	none (no result: M1 ag, CHRM1 PAM, M1 antag)
